Source: PubChem BioAssay
A selection: hits, their analogues and other compounds. The true share with any hit is near 10%.
JMJD2A Tudor: JMJD2A Tudor domain (human) inhibition; AlphaScreen JMJD2A-Tudor / H3K4me3 peptide binding; O75164; Potency, µM (doses to about 114 µM), actives largely listed as inhibitors; actives 4.4% (n = 390,000); further: nearly all actives have a fitted effect of over 50% in size
BAZ2B block: BAZ2B (human) inhibition; Q9UIF8; AlphaScreen BAZ2B-H3K14Ac peptide displacement; Potency, µM (top dose mostly 114 µM), most hits filed as inhibitors; actives 4.4% (n = 360,000); AID 504333; further: nearly all actives have a fitted effect of over 60% in size
Target sequence (Q9UIF8 whole entry, looked up): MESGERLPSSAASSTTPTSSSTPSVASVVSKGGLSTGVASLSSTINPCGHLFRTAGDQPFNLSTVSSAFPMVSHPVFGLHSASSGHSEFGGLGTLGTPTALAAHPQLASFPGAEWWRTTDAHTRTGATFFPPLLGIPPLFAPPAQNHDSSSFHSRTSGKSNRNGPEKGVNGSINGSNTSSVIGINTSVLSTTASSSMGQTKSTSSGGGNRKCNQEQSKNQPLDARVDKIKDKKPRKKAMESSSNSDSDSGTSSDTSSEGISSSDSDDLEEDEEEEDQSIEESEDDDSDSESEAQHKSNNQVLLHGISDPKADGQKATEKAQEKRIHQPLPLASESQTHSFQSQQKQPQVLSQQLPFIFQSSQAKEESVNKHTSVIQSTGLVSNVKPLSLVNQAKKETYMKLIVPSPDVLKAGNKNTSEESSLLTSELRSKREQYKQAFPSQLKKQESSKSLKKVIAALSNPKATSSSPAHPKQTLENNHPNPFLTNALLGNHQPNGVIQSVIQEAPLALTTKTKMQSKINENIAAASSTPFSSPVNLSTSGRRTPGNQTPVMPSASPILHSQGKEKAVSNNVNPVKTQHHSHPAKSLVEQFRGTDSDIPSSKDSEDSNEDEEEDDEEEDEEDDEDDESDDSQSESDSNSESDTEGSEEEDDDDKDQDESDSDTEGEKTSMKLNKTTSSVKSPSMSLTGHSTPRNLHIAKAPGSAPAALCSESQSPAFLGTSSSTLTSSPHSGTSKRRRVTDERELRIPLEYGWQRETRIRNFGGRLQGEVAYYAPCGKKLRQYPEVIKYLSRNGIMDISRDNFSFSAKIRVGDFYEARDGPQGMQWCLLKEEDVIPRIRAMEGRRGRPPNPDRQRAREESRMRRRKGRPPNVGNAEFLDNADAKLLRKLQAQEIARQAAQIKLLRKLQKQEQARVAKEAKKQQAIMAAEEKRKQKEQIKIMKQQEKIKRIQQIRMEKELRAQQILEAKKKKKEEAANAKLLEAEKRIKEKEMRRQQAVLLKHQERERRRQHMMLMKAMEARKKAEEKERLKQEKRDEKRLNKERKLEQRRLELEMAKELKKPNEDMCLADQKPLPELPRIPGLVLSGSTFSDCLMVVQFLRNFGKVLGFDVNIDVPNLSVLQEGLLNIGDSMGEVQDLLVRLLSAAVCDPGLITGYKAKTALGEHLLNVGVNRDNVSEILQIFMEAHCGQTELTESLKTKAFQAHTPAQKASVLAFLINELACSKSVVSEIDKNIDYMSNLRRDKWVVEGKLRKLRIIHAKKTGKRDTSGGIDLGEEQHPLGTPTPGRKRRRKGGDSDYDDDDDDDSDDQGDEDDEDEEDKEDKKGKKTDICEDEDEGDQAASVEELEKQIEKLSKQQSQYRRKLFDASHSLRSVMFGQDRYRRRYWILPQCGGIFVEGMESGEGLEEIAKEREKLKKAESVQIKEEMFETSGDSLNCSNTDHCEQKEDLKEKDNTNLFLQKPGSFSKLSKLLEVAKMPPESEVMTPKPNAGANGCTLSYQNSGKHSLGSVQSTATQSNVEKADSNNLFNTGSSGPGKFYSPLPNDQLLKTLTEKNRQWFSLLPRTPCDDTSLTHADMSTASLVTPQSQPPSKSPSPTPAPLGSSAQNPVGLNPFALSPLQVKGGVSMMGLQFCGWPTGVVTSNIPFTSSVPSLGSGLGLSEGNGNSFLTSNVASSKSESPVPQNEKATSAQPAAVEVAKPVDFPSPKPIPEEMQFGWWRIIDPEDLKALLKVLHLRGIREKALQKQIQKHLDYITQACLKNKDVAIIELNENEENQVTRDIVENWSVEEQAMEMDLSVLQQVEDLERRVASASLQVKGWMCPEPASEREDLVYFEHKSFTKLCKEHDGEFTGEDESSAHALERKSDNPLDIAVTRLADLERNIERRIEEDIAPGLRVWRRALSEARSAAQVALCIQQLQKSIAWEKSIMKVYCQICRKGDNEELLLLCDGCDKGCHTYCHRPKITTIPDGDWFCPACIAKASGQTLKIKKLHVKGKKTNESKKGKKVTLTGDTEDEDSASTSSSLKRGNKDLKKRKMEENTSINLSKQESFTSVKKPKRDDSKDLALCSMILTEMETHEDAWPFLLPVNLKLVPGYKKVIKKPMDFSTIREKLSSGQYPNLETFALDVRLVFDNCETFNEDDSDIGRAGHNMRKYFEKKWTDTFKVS
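AlphaScreen displacement of biotin-H3(5-23)K14Ac peptide (50 nM final) from BAZ2B (50 nM final) in PBS pH 7.4, 0.01% Tween-20; complex preformed 30 min RT, then compounds (top 110 uM) 30 min RT, beads 20 min dark.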
G9a block: G9a (human) methyltransferase inhibition. G9a H3K9 monomethylation, AlphaScreen, 2 h. Potency, µM (top dose mostly 102 µM), hits mostly inhibitors. Q96KQ7. actives 8.8% (n = 350,000). AID 504332; further: nearly all actives have a fitted effect of over 75% in size
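Readings reflect AlphaScreen signal from monomethyl-H3K9 antibody detection. HMT at 20 nM; substrate b-H3K9 500 nM; cofactor SAM 20 uM; 2 h RT reaction; compounds tested as titrations in qHTS with 15 min preincubation.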
GLS inhibitor: glutaminase GLS (human) inhibition; Potency, µM (titrated, usually from 45.5 µM), usual class: inhibitors; actives 0.21% (n = 410,000); GLS enzymatic activity, qHTS titration; O94925
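Two-point fluorescence kinetic (t0, 30 min RT) for hKGA; glutamate detected via glutamate oxidase–HRP–Amplex Red. Substrate: 1 mM L-glutamine solution; buffer 45 mM KH2PO4, pH 8.2.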
HP1b chromo inh: inhibitors of HP1-beta chromodomain binding to methylated histone tails; actives 0.56% (n = 390,000); P83916; Potency, µM (series often up to 114 µM), usual class: inhibitors; AlphaScreen HP1-beta / biotin-H3K9me3 peptide binding; further: nearly all actives have a fitted effect of over 70% in size
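AlphaScreen: HP1-beta (50 nM) preformed 30 min with biotin-H3(1-18)K9me3 peptide (50 nM) in PBS pH 7.4, 0.01% Tween-20. Compound added for 30 min at RT, then streptavidin donor/nickel chelate acceptor beads (10 ug/mL) for 30 min.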
Large screens that a line does not name were inactive; ! = a repeat was not active. The call rests on the fitted dose curve; in most records, active means well fitted curve in the direction sought with a large enough effect; inconclusive means small, poorly fitted or top-dose-only effect, or another doubt; inactive means no such curve, though single readings can be large; an effect the other way counts as inactive or inconclusive.

CCOc1ccc(CNC(=O)Cn2nc(C)c3c(C)n(-c4ccc(C)cc4)nc3c2=O)cc1	JMJD2A Tudor 40µM!
CCOc1ccc(/C(O)=C2\C(=O)C(=O)N(CCOCCO)C2c2ccccc2OC)cc1 (stereo not given)	JMJD2A Tudor 18µM
CC(CCCN(C)C)C(Cc1ccccc1)c1ccccc1 (stereo not given)	none (no result: BAZ2B block, G9a block)
O=c1cccc2n1Cc1cc3ccccc3nc1-2	G9a block 45µM
Cc1ccc(-n2c(SCC(N)=O)nnc2-c2cccnc2)c(C)c1	none
C=CCn1c(COC)nnc1SCC(=O)c1ccc(F)cc1	JMJD2A Tudor 40µM, G9a block 3.5µM
Cc1ccc2c(C)c(C(=O)NCC(c3ccc(Cl)cc3)N3CCOCC3)oc2c1 (stereo not given)	BAZ2B block inconclusive, G9a block 12.6µM
CCOC(=O)c1nc(NCc2ccc(Cl)cc2)c2c(C)noc2n1	none
Nc1nc(CN2CCN(c3ccccn3)CC2)nc(Nc2ccc(F)cc2)n1	JMJD2A Tudor 50µM, BAZ2B block 50µM, G9a block inconclusive
COc1cc2c(cc1OC)C(/C(C#N)=N\O)=NC(C)(C)C2	G9a block 11.2µM
Cc1nc2sccn2c1-c1nc(-c2cc3ccccc3o2)cs1	JMJD2A Tudor 25µM, BAZ2B block inconclusive
c1coc(C2=Nc3cccc4cccc(c34)N2)c1	BAZ2B block inconclusive, G9a block 40µM, HP1b chromo inh inconclusive
CCOc1ccc(N(C)C(=O)CS(=O)(=O)c2cccc3nsnc23)cc1	none
Cc1cccc(N2CCN(C(=O)c3cccc(S(=O)(=O)N4CCOCC4)c3)CC2)c1C	none
Cc1cc(C)cc(-n2ccnc2SCC(=O)c2c(N)n(C3CC3)c(=O)[nH]c2=O)c1	G9a block 2.51µM
Cc1ccc2nc(Cl)c3cc(C(=O)NCCCN4CCC(C)CC4)sc3c2c1	BAZ2B block inconclusive
Cc1ccc(S(=O)(=O)c2[nH]c(-c3ccccc3)nc2SC(C)C(=O)O)cc1 (stereo not given)	none
CCOC(=O)[C@]12CCCC=C1N(Cc1cccc3ccccc13)C(=O)[C@H](CC(=O)N1CCSCC1)C2	none (no result: JMJD2A Tudor, BAZ2B block, G9a block, HP1b chromo inh)
O=C(c1cc(C(F)(F)F)cc(C(F)(F)F)c1)N1CCC[C@@]2(CCN(c3ccccc3)C2)C1	none (no result: JMJD2A Tudor, BAZ2B block, GLS inhibitor, HP1b chromo inh)
CN1C(=O)/C(=C\C=C2/CCCN2C)N(C)C1=S	G9a block 18µM
Cc1ccc(CNC(=O)c2nn(C)c(C)c2[N+](=O)[O-])cc1	none
O=C(NCCCn1ccnc1)C(=O)NCC1OCCN1S(=O)(=O)c1ccc(F)cc1 (stereo not given)	JMJD2A Tudor 56µM, BAZ2B block 6.3µM
O=S(=O)(Nc1cccc2ccccc12)c1ccccc1	none (no result: G9a block)
CSC1=NC(C(Cl)(Cl)Cl)N=C(c2ccc(C)cc2)N1 (stereo not given)	G9a block 14.1µM
CCCC(c1nnnn1CCOC)N1CCN(c2nc3ccccc3s2)CC1 (stereo not given)	JMJD2A Tudor 13µM, GLS inhibitor inconclusive
CCc1ccc(Nc2nc3ccccc3nc2NS(=O)(=O)c2ccccc2)cc1	none
COC(=O)C1=C[C@@H](C(=O)OC)C2C3=C(C(=O)[C@]2(C)NC(=O)c2ccccc2)[C@H](C)n2c(=O)n(C)c(=O)n2[C@@H]3C1 (stereo not given in full)	none (no result: BAZ2B block, G9a block, GLS inhibitor)
COc1cccc(OC)c1OCC(O)CN1CCN(c2ccccc2F)CC1 (stereo not given)	none
COc1ccc(NS(=O)CCCc2ccccc2)cc1 (stereo not given)	none (no result: JMJD2A Tudor, BAZ2B block, G9a block, HP1b chromo inh)
COC(=O)c1cc2c(cc1N)OCCO2	BAZ2B block inconclusive, G9a block 56µM
CC(C)(C)c1ccc(O)c(N=Cc2cc(Br)ccc2O)c1	JMJD2A Tudor 3.98µM, G9a block 1.78µM, GLS inhibitor inconclusive, HP1b chromo inh inconclusive
Nn1c(Cc2ccc(F)cc2)n[nH]c1=S	JMJD2A Tudor 4.47µM, G9a block 3.55µM (no result: BAZ2B block)
Cc1cc(C)cc(NC(=O)COc2coc(CN3CCc4ccccc43)cc2=O)c1	BAZ2B block inconclusive, G9a block 50µM
CCCn1nc(NC(=O)c2ccco2)c2cc3cc(C)ccc3nc21	G9a block 22.4µM
COc1ccccc1CNC(=O)c1ccc(N2CCOCC2)c([N+](=O)[O-])c1	JMJD2A Tudor inconclusive, BAZ2B block 79.4µM
C(=N\N1CCOCC1)/c1nc(-c2ccccc2)n2ccccc12	BAZ2B block inconclusive, G9a block 18µM
CN(C)C(=O)c1ccc(-c2cc3onc(-c4ccccc4)c3c(=O)n2C)cc1	none (no result: BAZ2B block, G9a block)
CC(=O)c1ccc(NC(=O)CSc2nnc(Cc3cccn3C)n2-c2ccc(F)cc2)cc1	JMJD2A Tudor inconclusive, BAZ2B block 50µM, G9a block 50µM
COc1ccc(Nc2nc(NC(C)(C)C)nc(N3CCCC3)n2)c(OC)c1	JMJD2A Tudor 28µM, BAZ2B block 35µM, G9a block 40µM, HP1b chromo inh inconclusive
CCN(CC)C(=O)CSc1nnc(-c2ccccc2)n1-c1ccccc1	JMJD2A Tudor 50µM, G9a block 28µM
O=C(Nc1ccccc1)c1cc(-c2ccccc2Cl)no1	JMJD2A Tudor 28.2µM
O=C(CNCc1ccco1)Nc1cc(S(=O)(=O)N2CCOCC2)ccc1N1CCOCC1	JMJD2A Tudor 18µM, HP1b chromo inh inconclusive (no result: BAZ2B block, G9a block)
COc1cccc(/C=N/Nc2nccnc2Cl)c1O	JMJD2A Tudor 40µM, BAZ2B block 14µM
O=C(COC(=O)/C=C/c1ccco1)NCc1ccccc1	G9a block inconclusive
NC(=O)C[n+]1cccc(C(=O)Nc2ccccc2)c1	G9a block 50µM
CCN(CC(=O)Nc1ccc(OC)cc1)CC(=O)Nc1cccc(S(=O)(=O)N2CCOCC2)c1	none (no result: JMJD2A Tudor, BAZ2B block, G9a block, HP1b chromo inh)
COc1cc(CNCc2cccs2)ccc1OCc1ccccc1	none
CCOC(=O)C1=C(Cn2cnc3ccccc32)NC(=O)NC1c1ccc(OC)cc1 (stereo not given)	BAZ2B block 56µM
O=C(CNS(=O)(=O)c1ccccc1)NCc1ccco1	G9a block 79µM
COc1cccc(C(=O)NCC(c2ccc(N(C)C)cc2)N2CCc3ccccc32)c1 (stereo not given)	JMJD2A Tudor 7.9µM, BAZ2B block 7.9µM, G9a block 10µM, HP1b chromo inh 10µM
COc1ccc(C2Nc3ccccc3C(=O)N2c2ccc(Cl)cc2)cc1COc1ccc(NC(C)=O)cc1 (stereo not given)	none (no result: BAZ2B block, G9a block, GLS inhibitor)
Oc1cc2ccccc2cc1-c1n[nH]c(=S)o1	BAZ2B block inconclusive, G9a block 3.98µM
CCN(CC)c1ccc(/C=N/N2CC(=O)NC2=S)cc1	G9a block 7.9µM
CN1C2=C(C(=O)CC(C)(C)C2)C(c2cccs2)C2=C1CC(C)(C)CC2=O	none (no result: BAZ2B block, G9a block)
CC(C(=O)Nc1ccc(C(=O)O)cc1)N1C(=O)c2ccccc2C1=O (stereo not given)	none
Cc1ccc(Cn2c(C)c(C(=O)NCc3cccs3)sc2=O)cc1	none (no result: JMJD2A Tudor, BAZ2B block, G9a block, HP1b chromo inh)
COc1ccc2c(c1)[n+](=O)c(C(C)=O)c(C)n2[O-]	G9a block 28.2µM, HP1b chromo inh inconclusive
